Assay results from PubChem BioAssay (NCATS).
Records with an inconclusive call do not appear. Entries that show only a call come without a potency. Calls of active or inactive are those of the source. Unless noted, calls come from the whole dose curve; as a rule, active = well fitted curve in the direction sought with a large enough effect; inconclusive = small, poorly fitted or top-dose-only effect, or another doubt; inactive = no such curve, though single readings can be large; an effect the other way counts as inactive or inconclusive.

Columns and labels:
[1] = qHTS to identify inhibitors of the type 1 interferon - major histocompatibility complex class I in skeletal muscle: primary screen against the NCATS Mechanism Interrogation Plate v5.0 (MIPE) Libary (AID 1347411); note: nearly all actives have a fitted effect of over 65% in size; note: potency is the fitted concentration of half-maximal effect
Summary of the method: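 Luminescence from HiBiT-tagged endogenous HLA-B*08:01 served as the MHC class I read-out. CRISPR-engineered C25cl48 human myoblasts received 4.0 ng/ml IFN-beta plus compound for 24 hrs, with an 11-point, 1:3 series topping at 46 uM final.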

[2] = Primary qHTS for inhibitors of nuclear receptor binding SET domain protein 2 (NSD2) in an isogenic RCH-ACV NSD2 p.E1099K mutant (9B) (AID 1645876); note: nearly all actives have a fitted effect of over 70% in size; note: potency is the fitted concentration of half-maximal effect
[3] = Primary qHTS for inhibitors of nuclear receptor binding SET domain protein 2 (NSD2) in an RCH-ACV wild type WT cells (2C) (AID 1645877); note: nearly all actives have a fitted effect of over 70% in size; note: potency is the fitted concentration of half-maximal effect
[4] = molecular target: Glutathione peroxidase 1 (Homo sapiens) (UniProt P07203); test: Primary qHTS Assay for Inhibitors of Recombinant Selenoprotein Glutathione Peroxidase 1 (GPX1) (AID 1845191); note: nearly all actives have a fitted effect of over 65% in size
Summary of the method: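 Recombinant GPX1 (10 nM final) was preincubated with compound for 30 min at room temperature, then reacted with 1 mM GSH, 0.5 mM CHP, 0.5 mM NADPH and 100 nM glutathione reductase; NADPH fluorescence (340/450 nm) was read at 0 and 15 min.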

[5] = molecular target: Phospholipid hydroperoxide glutathione peroxidase GPX4 (Homo sapiens) (UniProt P36969); test: Primary qHTS Assay for Inhibitors of Recombinant Selenoprotein Glutathione Peroxidase 4 (GPX4) (AID 1845192); details: outcome: dose series up to 50 µM unless noted; note: nearly all actives have a fitted effect of over 65% in size
Summary of the method: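 GR-coupled readout: 100 nM GR, 1 mM GSH, 0.5 mM NADPH; NADPH fluorescence (ex 340/em 450 nm) read at t=0 and after 15 min RT. GPX4 200 nM, preincubated 30 min with compound; substrate 0.5 mM CHP.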

[6] = qHTS drug screen for cell cycle checkpoint inhibitors in PARPi-resistant BRCA-mutant ovarian cancer cell lines. (AID 1963452; calls by dose curve); details: PEO1/OlaR viability, CellTiter-Glo luminescence, 96 h, stronger effect = lower value
Summary of the method: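 PEO1, PEO4 and PEO1/OlaR ovarian cancer cells, 600 per well, exposed 96 h at 37C to a dilution series. Viability read by CellTiter-Glo luminescence, normalized to DMSO and empty wells; activity summarized as Z-AUC.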

[7] = measured here: PEO1 parental Z-AUC

Chain of Phospholipid hydroperoxide glutathione peroxidase GPX4 (Homo sapiens) (P36969 whole entry, looked up): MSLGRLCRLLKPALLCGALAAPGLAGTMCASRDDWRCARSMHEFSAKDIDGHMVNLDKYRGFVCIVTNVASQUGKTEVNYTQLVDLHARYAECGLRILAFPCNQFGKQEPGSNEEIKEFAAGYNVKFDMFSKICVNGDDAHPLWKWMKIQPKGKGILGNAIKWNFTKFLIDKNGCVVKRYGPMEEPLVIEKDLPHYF
Chain of Glutathione peroxidase 1 (Homo sapiens) (P07203 whole entry, looked up): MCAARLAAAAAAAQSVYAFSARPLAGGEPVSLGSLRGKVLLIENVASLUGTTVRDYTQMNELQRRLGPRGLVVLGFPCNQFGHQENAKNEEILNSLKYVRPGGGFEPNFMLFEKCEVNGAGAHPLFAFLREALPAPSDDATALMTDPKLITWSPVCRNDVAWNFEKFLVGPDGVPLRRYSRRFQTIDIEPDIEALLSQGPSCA

Row | SMILES | Potency [1] | Potency [2] | Potency [3] | Potency [4] | Potency [5] | Z-AUC [6] | Z-AUC [6, 7] | Z-AUC ([6]; measured here: PEO4 Z-AUC)
1 | CCOC(=O)N[C@@H]1CC[C@@H]2[C@@H](C1)C[C@H]1C(=O)O[C@H](C)[C@H]1[C@H]2/C=C/c1ccc(-c2cccc(F)c2)cn1 | inactive | 18.6 µM (active) | 13.2 µM (active) | inactive | inactive | 0.314 (inactive) | 1.37 | 1.33
2 | Cc1c(NC(=O)c2cc(C(N)=O)nc3cc(F)ccc23)c(C(F)(F)F)nn1Cc1ccc(C(C)(C)C)cc1 | inactive | inactive | inactive | inactive | inactive | -0.453 (inactive) | -0.106 | 0.0379
3 | CONC(=O)Nc1ccc(-c2sc3c(c2CN(C)Cc2ccccc2)c(=O)n(-c2ccccc2)c(=O)n3Cc2c(F)cccc2F)cc1 | inactive | inactive | inactive | inactive | inactive | -0.608 (inactive) | -0.886 | -0.917
4 | O=C(Nc1nccs1)C(c1cc(F)ccc1O)N1Cc2ccccc2C1=O (centres undefined) | inactive | inactive | inactive | inactive | inactive | -0.378 (inactive) | -0.736 | -0.75
5 | CCN(C(=O)c1ccccc1OC)c1cc2c(cc1N1CCNC[C@H]1C)n(C)c(=O)n2C | inactive | inactive | inactive | inactive | inactive | -0.888 (inactive) | -0.889 | -0.903
6 | C=CC(=O)Nc1cccc(Oc2nc(Nc3ccc(N4CCN(C)CC4)c(F)c3)nc3[nH]ccc23)c1 | 20.8 µM (active) | 1.48 µM (active) | 1.32 µM (active) | inactive | inactive | -1.38 (inactive) | -0.613 | -0.658
7 | C[C@@H]1C(=O)OC2[C@H](O)[C@]34[C@H]5C[C@@H](C(C)(C)C)[C@]36[C@@H](OC(=O)[C@@H]6O)O[C@@]4(C(=O)O5)[C@]21O (some centres undefined) | inactive | inactive | inactive | inactive | inactive | 1.19 (inactive) | 0.871 | 0.917
8 | CN(C)CCNC(=O)NC[C@H]1CC[C@@H]2[C@H](O1)c1cc(C(F)(F)F)ccc1N[C@H]2c1ccccc1 | inactive | 0.263 µM (active) | 0.417 µM (active) | inactive | inactive | -0.264 (inactive) | -0.891 | -1.1
